Test results taken from PubChem BioAssay.
The source made the active and inactive calls.

How the values were obtained:
[1] = E. coli DRC41 culture turbidity changes, primary screen, E. coli filamentation inducer project, strain DRC41, OD650, 48 h (AID 1152);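 further: E. coli MC1000 strain DRC41 lacking acrAB efflux pump and sulA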; conditions: E. coli DRC41 (acrAB sulA), higher = more signal, called active from +8 up or from −8 down
[2] = small-molecule binders of probe aLefty1, primary screen, biochemical, small-molecule microarray, 635/667 nm fluorescence (AID 1153); conditions: higher = more signal;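 further: score merges spot fluorescence with signal-to-noise ratio from the scanned slide images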
[3] = PSAC antagonists in infected red cells, primary screen, cell-based, P. falciparum Indochina, OD700, 1 h (AID 1154); conditions: P. falciparum Indochina infected RBC osmotic lysis, higher = more signal, called active from +8 up or from −8 down
[4] = PSAC antagonists in infected red cells, primary screen, cell-based, P. falciparum Indochina, OD700, 2 h (AID 1155);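 further: lysis reports solute entry through the parasite surface anion channel PSAC; channel blockers reduce lysis of infected cells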; conditions: P. falciparum Indochina infected erythrocytes, osmotic lysis OD700; higher = more signal, called active from +8 up or from −8 down
[5] = osmotic lysis modulators in infected erythrocytes, primary screen, PSAC antagonist project, cell-based, P. falciparum Indochina, OD700, 3 h (AID 1156); conditions: higher = more signal, called active from +8 up or from −8 down
[6] = PSAC antagonists in infected red cells, primary screen, cell-based, P. falciparum Indochina, OD700, 18 h (AID 1157); conditions: P. falciparum Indochina infected erythrocytes, osmotic lysis OD700, 18 h; higher = more signal, called active from +8 up or from −8 down
[7] = modulators of S6 phosphorylation in cells, primary screen, cell-based, A549, cytoblot, luminescence, serum-stimulated (AID 1158); conditions: A549 phospho-S6 cytoblot, 5 h, higher = more signal;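 further: serum-stimulated A549 lung adenocarcinoma cells; signal is phosphorylated S6 detected by cytoblot immunostaining with HRP secondary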
[8] = biological target: NADPH oxidase 2 (Homo sapiens) (UniProt P04839); assay: NOX2-dependent H2O2 signal modulators, primary screen, NOX inhibitor project, cell-based, HEK293-NOX2, PMA-stimulated, Amplex Red fluorescence (AID 1159); conditions: 45 min, higher = more signal, called active from +8 up or from −8 down; further: test concentration not given here
Chain of NADPH oxidase 2 (Homo sapiens) (P04839 whole entry, looked up): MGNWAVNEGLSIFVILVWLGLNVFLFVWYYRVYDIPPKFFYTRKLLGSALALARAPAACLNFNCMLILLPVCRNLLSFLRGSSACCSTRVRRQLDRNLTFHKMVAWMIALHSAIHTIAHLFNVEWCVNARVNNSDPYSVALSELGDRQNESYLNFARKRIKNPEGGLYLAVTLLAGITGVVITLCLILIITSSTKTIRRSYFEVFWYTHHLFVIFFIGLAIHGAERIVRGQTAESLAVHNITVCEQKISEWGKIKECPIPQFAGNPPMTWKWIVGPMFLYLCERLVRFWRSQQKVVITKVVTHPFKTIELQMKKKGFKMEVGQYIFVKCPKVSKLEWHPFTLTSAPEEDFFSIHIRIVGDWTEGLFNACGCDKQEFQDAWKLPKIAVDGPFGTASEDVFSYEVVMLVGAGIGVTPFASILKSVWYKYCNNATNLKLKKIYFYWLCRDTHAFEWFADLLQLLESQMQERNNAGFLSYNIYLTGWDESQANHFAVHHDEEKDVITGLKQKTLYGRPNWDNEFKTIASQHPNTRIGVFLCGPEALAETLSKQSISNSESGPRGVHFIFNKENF

[9] = biological target: NADPH oxidase 4 (Homo sapiens) (UniProt Q9NPH5); assay: NOX4-dependent H2O2 signal modulators, primary screen, NOX inhibitor project, cell-based, HEK293-NOX4, tetracycline-induced, Amplex Red fluorescence (AID 1160); conditions: 45 min, higher = more signal, called active from +8 up or from −8 down
Chain of NADPH oxidase 4 (Homo sapiens) (Q9NPH5 whole entry, looked up): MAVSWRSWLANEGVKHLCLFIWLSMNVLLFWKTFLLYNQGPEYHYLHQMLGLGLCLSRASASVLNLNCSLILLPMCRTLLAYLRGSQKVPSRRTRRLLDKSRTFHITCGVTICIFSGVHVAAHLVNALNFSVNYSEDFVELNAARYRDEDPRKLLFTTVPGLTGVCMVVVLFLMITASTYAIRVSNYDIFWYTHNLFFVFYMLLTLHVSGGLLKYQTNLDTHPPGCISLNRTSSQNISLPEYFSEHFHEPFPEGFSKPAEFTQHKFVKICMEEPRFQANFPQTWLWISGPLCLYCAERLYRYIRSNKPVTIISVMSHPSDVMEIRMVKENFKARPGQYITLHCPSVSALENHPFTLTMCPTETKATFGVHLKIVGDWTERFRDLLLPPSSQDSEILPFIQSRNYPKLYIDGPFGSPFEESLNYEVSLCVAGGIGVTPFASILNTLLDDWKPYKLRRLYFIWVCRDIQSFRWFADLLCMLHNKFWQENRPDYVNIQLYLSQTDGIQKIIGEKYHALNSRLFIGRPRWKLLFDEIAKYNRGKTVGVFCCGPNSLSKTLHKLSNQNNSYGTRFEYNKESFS

[10] = biological target: NADPH oxidase 5 (Homo sapiens) (UniProt Q96PH1); assay: NOX5-dependent H2O2 signal modulators, primary screen, NOX inhibitor project, cell-based, HEK293-NOX5, Amplex Red fluorescence (AID 1161); conditions: HEK293-NOX5, ionomycin, 45 min, higher = more signal
Chain of NADPH oxidase 5 (Homo sapiens) (Q96PH1 whole entry, looked up): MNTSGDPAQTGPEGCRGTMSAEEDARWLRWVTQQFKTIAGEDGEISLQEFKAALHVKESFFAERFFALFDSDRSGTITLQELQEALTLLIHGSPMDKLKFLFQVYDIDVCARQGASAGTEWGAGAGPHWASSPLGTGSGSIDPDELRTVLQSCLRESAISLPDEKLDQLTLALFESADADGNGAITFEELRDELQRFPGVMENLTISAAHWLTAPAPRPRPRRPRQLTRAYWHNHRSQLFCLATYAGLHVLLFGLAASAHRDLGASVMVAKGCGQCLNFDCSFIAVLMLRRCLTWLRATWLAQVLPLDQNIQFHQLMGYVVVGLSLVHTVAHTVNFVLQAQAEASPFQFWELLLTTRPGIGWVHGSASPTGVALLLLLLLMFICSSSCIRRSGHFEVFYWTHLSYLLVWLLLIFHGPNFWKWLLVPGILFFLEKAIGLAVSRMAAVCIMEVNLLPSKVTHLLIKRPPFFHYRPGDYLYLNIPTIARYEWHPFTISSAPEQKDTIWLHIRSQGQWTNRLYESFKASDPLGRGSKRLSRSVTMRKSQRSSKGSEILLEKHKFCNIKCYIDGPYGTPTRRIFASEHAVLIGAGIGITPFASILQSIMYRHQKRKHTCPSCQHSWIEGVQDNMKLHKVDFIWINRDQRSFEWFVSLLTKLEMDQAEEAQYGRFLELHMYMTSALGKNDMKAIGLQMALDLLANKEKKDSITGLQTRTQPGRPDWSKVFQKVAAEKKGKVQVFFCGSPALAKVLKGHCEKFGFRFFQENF

[11] = A549 cell viability effects, profiling panel, calcein-AM fluorescence, 48 h, basal (AID 1162); conditions: higher = more signal; further: test concentration not given here
[12] = adipocyte viability effects, profiling panel, cell-based, 3T3-L1 adipocytes, calcein-AM fluorescence, 48 h, basal (AID 1163); conditions: 3T3-L1 adipocytes viability, higher = more signal; further: test concentration not given here
[13] = HepG2 cell viability effects, profiling panel, calcein-AM fluorescence, 48 h, basal (AID 1164); conditions: higher = more signal; further: test concentration not given here
[14] = MM1S cell viability effects, profiling panel, calcein-AM fluorescence, 48 h, basal (AID 1165); conditions: higher = more signal;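 further: viability of MM1S multiple myeloma cells under basal unstimulated conditions; test concentration not given here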
[15] = basal RPMI8226 viability, no added stimulus, profiling panel, cell-based, calcein-AM fluorescence, 48 h, PK04 Diversity Set (AID 1166); conditions: RPMI8226 myeloma viability, higher = more signal;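 further: cells grown under basal conditions without added stimulus; test concentration not given here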
[16] = basal HepG2 mitochondrial membrane potential changes, profiling panel, cell-based, JC-1 fluorescence, 24 h, 100 nL compound (AID 1167); conditions: higher = more signal; further: test concentration not given here
[17] = basal 3T3-L1 adipocyte mitochondrial potential changes, profiling panel, cell-based, JC-1 fluorescence, 3T3-L1 adipocytes, 24 h, 100 nL compound (AID 1168); conditions: JC-1 mitochondrial fluorescence, higher = more signal, called active from +8 up or from −8 down; further: test concentration not given here
[18] = basal RPMI8226 mitochondrial membrane potential changes, profiling panel, cell-based, JC-1 fluorescence, 24 h, 100 nL compound (AID 1169); conditions: RPMI8226 myeloma, JC-1 mitochondrial potential fluorescence, higher = more signal; further: test concentration not given here
[19] = basal MM1S mitochondrial membrane potential changes, profiling panel, cell-based, JC-1 fluorescence, 24 h, 100 nL compound (AID 1170); conditions: higher = more signal; further: test concentration not given here
[20] = A549 lung cancer cell viability effects, profiling panel, resazurin fluorescence, 24 h, PK04 Diversity Set (AID 1171); conditions: higher = more signal, called active from +8 up or from −8 down; further: test concentration not given here

SMILES | z-score [1] | composite z-score [2] | z-score [3] | z-score [4] | z-score [5] | z-score [6] | z-score [7] | z-score [8] | z-score [9] | z-score [10] | z-score [11] | z-score [12] | z-score [13] | z-score [14] | z-score [15] | z-score [16] | z-score [17] | z-score [18] | z-score [19] | z-score [20]
O=C1N(CCS(=O)(=O)c2ccccc2)c2ccccc2[C@H]2OC(c3ccc(OCCCO)cc3)=N[C@@]12Cc1ccccc1 | -1.05 (inactive) | 0.253 | 31.2 (active) | 27.5 (active) | 3.08 (inactive) | 6.96 (inactive) | 0.468 | -1.85 (inactive) | 1.07 (inactive) | -0.191 | -0.386 | 0.726 | -0.763 | -2.18 | -2.65 | -0.654 | 0.777 (inactive) | -1.19 | -2.19 | -1.02 (inactive)
COC(=O)[C@@H]1N=C(c2ccc(OCCCO)cc2)O[C@@H]1c1ccccc1 | 0.813 (inactive) | -0.717 | 24.5 (active) | 12.5 (active) | -1.03 (inactive) | 0.82 (inactive) | 0.264 | -0.499 (inactive) | 1.02 (inactive) | -0.273 | 0.623 | 0.469 | -0.677 | 0.565 | 0.474 | -0.659 | -0.652 (inactive) | 0.278 | -0.241 | 0.331 (inactive)
CCCCNC(=O)c1ccc(C#CC(C)(C)C)c(OC(C)=O)c1 | 0.567 (inactive) | -0.148 | 4.63 (inactive) | 0.802 (inactive) | 2.09 (inactive) | 0.181 (inactive) | 0.355 | -0.137 (inactive) | 0.344 (inactive) | 0.416 | 0.3 | 1.75 | -0.835 | 0.13 | -1.37 | -0.75 | -0.103 (inactive) | -0.284 | -0.221 | -0.654 (inactive)
C=CCC(OC(C)=O)[C@@H]1[C@@H](N(Cc2cccc3ccccc23)C(=O)Cc2ccc(F)cc2)c2cc(OCCCO)ccc2N1C(=O)c1ccc2ccccc2c1 (stereo not given in full) | 0.978 (inactive) | 0.23 | 1.06 (inactive) | 0.479 (inactive) | 0.51 (inactive) | 0.484 (inactive) | 0.336 | -1.5 (inactive) | 0.344 (inactive) | 0.453 | 0.937 | 1 | 0.975 | -0.222 | -0.754 | 2.9 | -0.249 (inactive) | -0.774 | -0.45 | 1.25 (inactive)
O=C(c1ccccc1)N1C(=O)[C@]2(Cc3ccccc31)N=C(c1ccc(OCCCO)cc1)O[C@@H]2c1ccccc1 | -0.857 (inactive) | 0.297 | 21.9 (active) | 8.53 (active) | 0.0521 (inactive) | 1.35 (inactive) | -0.203 | 0.491 (inactive) | -0.703 (inactive) | -1.77 | -1.84 | 0.736 | -2.44 | -3.55 | -4.35 | -2.26 | -0.0262 (inactive) | -1.18 | -2.17 | -2.83 (inactive)
CC[C@@H]1C=C(C(=O)O)[C@H](c2ccc(C#N)cc2)N1S(=O)(=O)c1ccc(C)cc1 | -0.29 (inactive) | 0.276 | 1.48 (inactive) | 0.544 (inactive) | -0.158 (inactive) | 0.192 (inactive) | -0.436 | 0.452 (inactive) | -0.156 (inactive) | -0.848 | -0.484 | -0.364 | -1 | 0.492 | -0.95 | -0.968 | -0.552 (inactive) | 0.875 | -1.06 | -0.858 (inactive)
COCC(=C=CC[C@H](O)c1ccc(OCCO)cc1)CCO | 0.367 (inactive) | 0.0774 | 9.25 (active) | 1.02 (inactive) | 0.934 (inactive) | 0.381 (inactive) | -0.439 | 1.03 (inactive) | 0.57 (inactive) | -0.704 | 1.06 | 0.156 | -0.587 | -1.28 | 0.231 | -0.255 | -0.597 (inactive) | 0.854 | 0.464 | 1.01 (inactive)
O=C1CS(=O)(=O)C(c2cccc([N+](=O)[O-])c2)N1c1ccccc1 (stereo not given) | 2.48 (inactive) | 0.683 | -0.625 (inactive) | -1.38 (inactive) | -0.903 (inactive) | -1.68 (inactive) | 1.93 | 0.227 (inactive) | 0.38 (inactive) | 1.79 | 1.02 | 0.116 | 1.46 | 0.637 | 1.22 | 1.24 | -0.662 (inactive) | -0.141 | 2.21 | 0.0249 (inactive)
[N-]=[N+]=NCc1ccccc1C[C@@]1(C(N)=O)N=C(c2ccc(OCCCO)cc2)O[C@@H]1c1ccccc1 | -1.25 (inactive) | 0.408 | 27.2 (active) | 19.2 (active) | 0.354 (inactive) | 2.58 (inactive) | -0.494 | -2.31 (inactive) | 0.64 (inactive) | -0.235 | -0.914 | 0.0779 | -1.94 | -3.04 | -2.88 | -0.864 | -0.262 (inactive) | -1.22 | -0.301 | -1.08 (inactive)
